According to publication PMC4336329 (PLoS ONE, 2015):
Hit rate of the full screen: of about 310,000 compounds, about 14,000 (4.5%) showed an effect of 50% or more. Effects have a minus sign here. Only a selection was taken, and strong results are over-represented in it overall.

target: human ether-à-go-go-related gene (hERG) potassium channel (human, UniProt Q12809); test: primary screen, population patch clamp on CHO cells stably expressing hERG; higher = less effect of the substance
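Note: peak tail current of the secondary pulse compared with the same well before compound.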

Chain of human ether-à-go-go-related gene (hERG) potassium channel (Q12809 whole entry, looked up): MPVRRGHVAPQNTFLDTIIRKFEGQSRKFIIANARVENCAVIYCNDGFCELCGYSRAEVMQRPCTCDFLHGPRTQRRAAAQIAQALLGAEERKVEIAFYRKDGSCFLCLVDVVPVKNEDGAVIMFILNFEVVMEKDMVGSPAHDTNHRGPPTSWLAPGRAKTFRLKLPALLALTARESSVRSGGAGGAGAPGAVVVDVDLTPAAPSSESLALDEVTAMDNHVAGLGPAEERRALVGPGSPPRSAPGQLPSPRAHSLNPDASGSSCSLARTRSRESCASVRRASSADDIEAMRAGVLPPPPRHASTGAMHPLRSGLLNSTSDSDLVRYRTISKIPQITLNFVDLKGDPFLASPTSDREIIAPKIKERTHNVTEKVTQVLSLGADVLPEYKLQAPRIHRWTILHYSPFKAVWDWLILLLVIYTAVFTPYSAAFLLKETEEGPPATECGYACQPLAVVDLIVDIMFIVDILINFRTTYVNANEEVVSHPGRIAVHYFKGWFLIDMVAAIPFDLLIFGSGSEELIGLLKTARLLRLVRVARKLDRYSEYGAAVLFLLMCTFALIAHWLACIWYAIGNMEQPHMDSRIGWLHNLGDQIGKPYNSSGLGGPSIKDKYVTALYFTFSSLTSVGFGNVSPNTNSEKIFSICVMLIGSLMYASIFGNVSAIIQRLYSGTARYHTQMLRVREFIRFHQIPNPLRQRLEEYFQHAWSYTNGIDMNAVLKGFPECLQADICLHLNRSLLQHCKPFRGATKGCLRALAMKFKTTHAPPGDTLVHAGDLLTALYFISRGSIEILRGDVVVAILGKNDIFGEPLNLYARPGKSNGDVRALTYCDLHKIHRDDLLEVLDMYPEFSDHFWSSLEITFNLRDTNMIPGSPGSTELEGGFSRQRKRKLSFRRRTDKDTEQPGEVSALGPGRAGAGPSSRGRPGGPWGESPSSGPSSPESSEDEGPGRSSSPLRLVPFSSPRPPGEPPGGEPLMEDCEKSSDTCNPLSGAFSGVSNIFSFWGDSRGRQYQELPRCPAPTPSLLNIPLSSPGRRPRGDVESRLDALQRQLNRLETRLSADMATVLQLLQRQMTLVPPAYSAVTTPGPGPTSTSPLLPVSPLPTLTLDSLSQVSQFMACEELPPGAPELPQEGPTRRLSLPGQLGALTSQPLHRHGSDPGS

`COC(=O)c1[nH]c2ccccc2c1NC(=O)C(C)N1CC(C)OC(C)C1` (stereo not shown) was tested. Which “hERG current change (%, negative = inhibition) at 10uM” value did it give?
Its value is 5.31%.

With `CCc1ccc(NC(=O)CC2C(=O)NCCN2C(=O)c2ccc(F)cc2)cc1` (stereo not shown) as the compound, how does the “hERG current change (%, negative = inhibition) at 10uM” value read?
Its value is -55.4%.

For `COc1ccc(/C=C/C(=O)OCC(=O)Nc2cc(S(=O)(=O)N(C)C)ccc2Cl)cc1`, which “hERG current change (%, negative = inhibition) at 10uM” value is on record?
Its value is 28.4%.

How did the “hERG current change (%, negative = inhibition) at 10uM” value turn out when `CCOC(=O)c1sc2c(c1C)c(=O)n(Cc1ccccc1)c(=O)n2CCN(C)C` was run?
The value was -58.9%.

For `CCN(CC)S(=O)(=O)c1ccc(C)c(NC(=O)CN2CCN(C)CC2)c1.O=C(O)C(=O)O`, which “hERG current change (%, negative = inhibition) at 10uM” value is on record?
Its value is -12.4%.

`CCn1nc(C)c(Br)c1C(=O)Sc1ccccc1Cl` was tested. Which “hERG current change (%, negative = inhibition) at 10uM” value did it give?
Its value is 21.2%.

Which “hERG current change (%, negative = inhibition) at 10uM” value does the source give for `CC1CC(Nc2ccccc2)=CC(=O)O1` (stereo not shown) here?
The value was 24.7%.

`O=C(COc1ccc(NC(=O)c2ccccc2[N+](=O)[O-])cc1)c1ccc(F)cc1` was tested. Which “hERG current change (%, negative = inhibition) at 10uM” value did it give?
Its value is 2.93%.

How did the “hERG current change (%, negative = inhibition) at 10uM” value turn out when `COCCNC(=O)c1cc2sc3ccccc3c2s1` was run?
The value was -8.28%.

With `COc1ccc(C(=O)Nc2ccc3c(c2)nc(CN2CCCC2)n3C)cc1` as the compound, how does the “hERG current change (%, negative = inhibition) at 10uM” value read?
The value was -44.4%.

`O=C(CN1CCC(n2nnc3ccccc32)CC1)Nc1ccc2c(c1)CCC2` was tested. Which “hERG current change (%, negative = inhibition) at 10uM” value did it give?
The value was -39.3%.

With `CCc1ccc(N(CC(=O)NCc2cccnc2)S(=O)(=O)c2ccccc2)cc1` as the compound, how does the “hERG current change (%, negative = inhibition) at 10uM” value read?
The value was -27%.

`O=C(c1ccc([N+](=O)[O-])cc1)N1CCSC1c1ccc(Br)cc1` (stereo not shown) was tested. Which “hERG current change (%, negative = inhibition) at 10uM” value did it give?
The value was -64.2%.

With `Cc1ccc(C)c(Cn2c3ccccc3c3cnn(CC(=O)NCCCN4CCCCC4)c(=O)c32)c1` as the compound, how does the “hERG current change (%, negative = inhibition) at 10uM” value read?
Its value is -71.9%.

How did the “hERG current change (%, negative = inhibition) at 10uM” value turn out when `O=C(CN1C(=O)S/C(=C\c2ccc(O)c([N+](=O)[O-])c2)C1=O)Nc1ccc(N2CCOCC2)cc1` was run?
The value was 12.2%.

How did the “hERG current change (%, negative = inhibition) at 10uM” value turn out when `Cc1ccc(CNC(=O)C2CCN(S(=O)(=O)N3CCCCC3)CC2)cc1` was run?
The value was -11.4%.

For `O=C(c1ccco1)N1CCN(Cc2nnc(-c3cccc(Br)c3)o2)CC1`, which “hERG current change (%, negative = inhibition) at 10uM” value is on record?
Its value is -62.2%.

For `O=C(CN(Cc1ccccc1)S(=O)(=O)c1ccc(F)cc1)NCc1ccccn1`, which “hERG current change (%, negative = inhibition) at 10uM” value is on record?
Its value is -10.6%.

How did the “hERG current change (%, negative = inhibition) at 10uM” value turn out when `NC(=O)c1cc2n(n1)C(C(F)(F)F)CC(c1ccco1)N2` (stereo not shown) was run?
The value was -7.54%.

How did the “hERG current change (%, negative = inhibition) at 10uM” value turn out when `CCOC(=O)c1ccc(NS(=O)(=O)c2c(C)nc3sccn3c2=O)cc1` was run?
Its value is 1.63%.

`O=C(CCN1CCCCO1)N1CCCC(N2CCN(c3ccc(F)cc3)CC2)C1` (stereo not shown) was tested. Which “hERG current change (%, negative = inhibition) at 10uM” value did it give?
The value was -11.2%.

With `COc1ccc(-c2nnc(CSc3nc4ccccc4c(=O)n3CC3CCCO3)o2)cc1OC` (stereo not shown) as the compound, how does the “hERG current change (%, negative = inhibition) at 10uM” value read?
The value was -49%.

For `O=C(NC1CCCCC1)c1ccc(S(=O)(=O)c2ccccc2Cl)c([N+](=O)[O-])c1`, which “hERG current change (%, negative = inhibition) at 10uM” value is on record?
The value was 1.94%.

With `CN1CCN(C(=O)/C=C/c2ccc([N+](=O)[O-])cc2)CC1` as the compound, how does the “hERG current change (%, negative = inhibition) at 10uM” value read?
Its value is -67%.

Which “hERG current change (%, negative = inhibition) at 10uM” value does the source give for `CCc1ccc[n+](-c2[nH]c(=O)sc2/C=N/N=C(\N)[O-])c1` here?
Its value is -10%.
